High-throughput results deposited in PubChem BioAssay by several laboratories.
PostGolgi ctrl – growth inhibition of yeast control strain, primary screen, counter-screen for post-Golgi transport modulator project; efflux-deficient yeast background strain, growth absorbance A615, 16 h; hit rate 5% among 98,000; inhibition, % at 10 µM
PostGolgi yeast – phenotypic screen on post-Golgi transport, primary screen; post-Golgi transport phenotypic cell assay; inhibition, % at 10 µM; hit rate 0.9% among 98,000; AID 739, 2007;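 also: yeast cells grown in 1536-well plates; yeast grown about 18 h at 30C before absorbance read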
Cav3 T inh – Cav3.2 calcium influx blockers – cell-based, Fluo-4 calcium fluorescence, FDSS, MLSMR library, primary screen; B-score at 10 µM; hit rate 4% among 100,000; Cav3.2-expressing cells; hits give low values; AID 449739, 2010;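 active = single-dose well whose peak fluorescence ratio is a statistical outlier from its plate by either plate-standardised score or position-corrected B-score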
Pyk2 oligo antag – antagonists of Pyk2 self-association, primary screen, Q293 cells, FERM NanoBiT luminescence, HTS; hits give low values; z-score (the deposit names both 25 µM and 10 µM); hit rate 0.83% among 99,000; AID 1347419, 2020;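 active = Z-score of -3 or lower, scaled per plate to the spread of control and sample wells; inactive = z-score above -3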;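 also: negative z-score means lost luminescence so less FERM oligomerization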
Large screens that a line does not name were inactive. The list is not random: actives were taken first. Their share in the collection is about 8%. Rule as the data show it, unless noted: active = inhibition above about 30%; inactive = the rest.

Cc1ccc(-c2nnc3n2N=C(c2ccccc2Br)CS3)cc1	Cav3 T inh -4.02
COC(=O)c1ccccc1NC(=O)N1c2ccccc2CC1C (stereo not given)	PostGolgi ctrl 48
Cc1ccccc1C(=O)Oc1cccc(Nc2ncnc3ccccc23)c1	Cav3 T inh -4.8 (no result: PostGolgi ctrl, PostGolgi yeast)
COc1ccccc1/C=N/NC(=O)CC(=O)Nc1ccc(Cl)c(Cl)c1	Cav3 T inh -5.3
CCC(=O)N(Cc1cc2c(C)cc(C)cc2[nH]c1=O)C1CCCCC1	PostGolgi ctrl 47
Cn1c(COc2ccccc2)nnc1SCCC(=O)Nc1ccccc1	none
CCOC(=O)N1CCN(c2nc(SC)nc3sc4c(c23)CC(C)(C)OC4)CC1	Cav3 T inh -4.65 (no result: PostGolgi ctrl, PostGolgi yeast)
COc1cccc(OC)c1C(=O)NN1CCCCC1	none
CSCCC(NC(=O)c1ccccc1)C(=O)NCc1ccco1 (stereo not given)	PostGolgi ctrl 37.7
Cc1cccc(/C=C2/SC(=O)N(Cc3ccccc3Cl)C2=O)n1	PostGolgi ctrl 39
CCc1nnc(NC(=O)CSc2nnc(Cc3ccccc3)o2)s1	Cav3 T inh 3.8
CC(=O)Nc1sc2c(c1C(c1cccs1)N1CCOCC1)CCCC2 (stereo not given)	PostGolgi ctrl 42.1
O=C(Nc1ccc(S(=O)(=O)N2CCCCCC2)cc1)C1CCCO1 (stereo not given)	none (no result: PostGolgi yeast)
O=C(CCN1C(=O)c2ccccc2S1(=O)=O)Nc1nc2c(s1)CCCC2	none
CCn1c(CSc2nc3ccccc3s2)nnc1SCC(=O)NCC(=O)OC	none
C=CCN(CC=C)C(=O)c1cc2ccccc2c(=O)o1	none (no result: PostGolgi ctrl, PostGolgi yeast, Cav3 T inh)
CCCC1(CCC)NC(=O)N(CC(=O)Nc2cccc(OC)c2)C1=O	none
CC1(c2cnc(Nc3ccccc3)s2)CCC(=O)O1 (stereo not given)	PostGolgi ctrl 39
CSc1ccccc1NC(=O)CN(c1cc(C)cc(C)c1)S(C)(=O)=O	none
COc1nc(OC)nc(N2CCC(C(=O)NCc3ccco3)CC2)n1	none
Cc1ccc(C(=O)N2c3ccc(F)cc3CCC2C)o1 (stereo not given)	none (no result: Cav3 T inh)
CCOC(=O)c1cccc(Nc2ncnc3ccccc23)c1	none (no result: PostGolgi ctrl, PostGolgi yeast)
COc1ccccc1-c1cc2nc(C)c(CCC(=O)NC(C)CCc3ccco3)c(C)n2n1 (stereo not given)	PostGolgi ctrl 37 (no result: Pyk2 oligo antag)
CCc1nnc(NC(=O)CSc2nnc(CNc3ccc(Cl)cc3)o2)s1	Cav3 T inh -4
CS(=O)(=O)N(CC(=O)Nc1cccc(Cl)c1Cl)c1ccccc1	none
CCOC(=O)CSC1=Nc2ccccc2C2=NC(CC(=O)NCc3ccc(OC)cc3)C(=O)N12 (stereo not given)	none
Cc1ccc2c(CC(=O)Nc3nc(C)cs3)coc2c1	Cav3 T inh -6.8
C=CCN1C(=O)C(Cc2ccccc2)S/C1=N/N=C/c1cccs1 (stereo not given)	PostGolgi ctrl 38
CSc1ccc(S(=O)(=O)Nc2ccc(F)cc2)cc1	Cav3 T inh -5.1
Cc1cc2ncn(-c3ncnc4sc5c(c34)CCCC5)c2cc1C	PostGolgi ctrl 39, Cav3 T inh -5.7 (no result: Pyk2 oligo antag)
CS(=O)(=O)c1ccc(Sc2nc3ccccc3s2)c([N+](=O)[O-])c1	none (no result: PostGolgi ctrl, PostGolgi yeast, Cav3 T inh)
N/C(COc1ccccc1)=N\NS(=O)(=O)c1ccccc1	none
O=C(O)c1cnc(-c2ccccc2)nc1Sc1cccc(Cl)c1	Cav3 T inh -6.28
c1ccc(Cn2c(NCc3ccco3)nc3ccccc32)cc1	none
Cc1ccn2cc(CNS(=O)(=O)c3ccc(Cl)s3)nc2c1	none (no result: Pyk2 oligo antag)
Cc1ccc(-c2cnc(NC(=O)c3cccc(Br)c3)s2)c(C)c1	none
COc1ccc(C2CC(=O)C3=C(C2)Nc2ncnn2C3c2ccccc2C)c(OC)c1 (stereo not given)	Pyk2 oligo antag -3.6
COc1ccc(C2CC(c3ccccc3)n3nc(NC(=O)c4cccs4)nc3N2)cc1 (stereo not given)	none (no result: Cav3 T inh)
COc1cccc(C(=O)OCC(=O)Nc2ccccc2N2CCOCC2)c1	PostGolgi ctrl 38.5
Cc1ccc(-c2nnc(N3CCN(C(=O)COc4ccccc4)CC3)c3ccccc23)cc1	PostGolgi ctrl 50, Cav3 T inh -7.4
CCN(C(=O)Cc1ccc(Br)cc1)C1CCCCC1	Cav3 T inh -4.4
Cc1cc2oc(=O)cc(CN3CCCCC3)c2cc1C(C)C	Cav3 T inh -4.7
CCOC(=O)N1CCN(C(=O)CCCOc2ccccc2)CC1	none
CCCOc1ccccc1NC(=O)c1c(-c2ccccc2)noc1C	Cav3 T inh -4.8 (no result: Pyk2 oligo antag)
CCN(CC)S(=O)(=O)c1ccc2c(c1)nc(CCC(=O)Nc1ccccc1Cc1ccccc1)n2CC	Cav3 T inh -4.42
Cc1cccc(NC(=O)C2CCCN(C(=O)Nc3ccccc3)C2)c1C (stereo not given)	none
Cc1sc2ncnc(NCC3(N4CCOCC4)CCCCC3)c2c1C	PostGolgi ctrl 33, PostGolgi yeast 32
CCOc1cc(C2C(C(=O)OC(C)C)=C(C)N=C3SCCC(=O)N32)ccc1OC(C)=O (stereo not given)	PostGolgi ctrl 39
CCCCn1c(NC(C)CC)nc2c1c(=O)[nH]c(=O)n2C (stereo not given)	none
Cc1cc(/C=C(/C#N)c2cccc(F)c2)c(C)n1-c1cccnc1	PostGolgi ctrl 37
O=C(O)c1cc(N2C(=O)C3CC=CCC3C2=O)ccc1NCc1cccnc1 (stereo not given)	none (no result: Cav3 T inh)
O=C(N/N=C/c1ccco1)c1cc(-c2cccc3ccccc23)n[nH]1	Cav3 T inh -6.2
O=S(=O)(Cc1ccccc1)N1CCCC(c2nc(-c3ccc(F)cc3)no2)C1 (stereo not given)	PostGolgi ctrl 33
Clc1ccc(NC2=NCCCCC2)cc1	none
CNC(=O)c1cc2c(=O)n3cccc(C)c3nc2n(C(C)C)c1=N	none
CCNC(=O)/C(=C/c1ccco1)NC(=O)/C=C/c1ccccc1	none
COc1ccc(Cl)cc1N1Cc2ccccc2C1	PostGolgi ctrl 32.1
CC1CN(C(=O)Nc2ccc3snnc3c2)c2ccccc21 (stereo not given)	PostGolgi ctrl 30.1 (no result: Pyk2 oligo antag)
Cc1cccc(N2CCN(C(=O)C(Cc3ccccc3)n3cccc3)CC2)c1C (stereo not given)	Cav3 T inh -4.73 (no result: Pyk2 oligo antag)
COc1ccc(CC(=O)Nc2cccc(/C(C)=N/NC(=O)c3cccc([N+](=O)[O-])c3)c2)cc1	none
Cc1nc(CS(=O)(=O)c2ccc(Cl)cc2)cc(Sc2ccc(Cl)cc2)n1	Cav3 T inh -5.3
CCN(CC)CCNCc1ccc(-c2ccc(Cl)cc2)o1	none
COc1ccccc1-c1cc(C(=O)NCc2ccc(F)cc2)no1	PostGolgi ctrl 58.7
